Source: ChEMBL document CHEMBL3433997, “St. Jude Leishmania screening dataset” (2016)

What was measured:
Format in all cases: functional
[1] = target: Solute carrier family 2, facilitated glucose transporter member 1 (Homo sapiens) (UniProt P11166); test: ST_JUDE_LEISH: Cytotoxicity at 2uM final concentration against transgenic Leishmania Mexicana promastigotes LmGLUT1 that are glucose transport deficient and complemented with the human glucose transporter GLUT1. Activity is measured by DNA content using SYBR green in vitro
[2] = target: Hexose transporter 1 (Plasmodium falciparum) (UniProt O97467); test: ST_JUDE_LEISH: Cytotoxicity at 2uM final concentration against transgenic Leishmania Mexicana promastigotes LmPfHT that are glucose transport deficient and complemented with the Plasmodium falciparum hexose transporter. Activity is measured by DNA content using SYBR green in vitro
[3] = target: Glucose transporter (Leishmania mexicana) (UniProt O61059); test: ST_JUDE_LEISH: Cytotoxicity at 2uM final concentration against transgenic Leishmania Mexicana promastigotes LmGT2 that are glucose transport deficient and complemented with the L. Mexicana glucose transporter 2. Activity is measured by DNA content using SYBR green in vitro

Chain of Solute carrier family 2, facilitated glucose transporter member 1 (Homo sapiens) (P11166 whole entry): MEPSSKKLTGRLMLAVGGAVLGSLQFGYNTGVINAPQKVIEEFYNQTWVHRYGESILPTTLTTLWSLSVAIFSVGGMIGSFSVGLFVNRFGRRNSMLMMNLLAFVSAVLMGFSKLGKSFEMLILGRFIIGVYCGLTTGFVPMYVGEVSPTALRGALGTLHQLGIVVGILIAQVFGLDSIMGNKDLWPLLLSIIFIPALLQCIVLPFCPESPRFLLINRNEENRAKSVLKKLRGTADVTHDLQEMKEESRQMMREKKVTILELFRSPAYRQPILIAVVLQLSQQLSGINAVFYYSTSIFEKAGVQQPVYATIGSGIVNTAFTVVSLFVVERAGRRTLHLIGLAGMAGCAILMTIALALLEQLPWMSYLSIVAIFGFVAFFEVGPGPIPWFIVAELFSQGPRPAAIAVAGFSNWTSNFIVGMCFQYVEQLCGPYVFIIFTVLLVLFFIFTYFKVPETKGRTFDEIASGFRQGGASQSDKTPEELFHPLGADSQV

SMILES | inhibition [1] | inhibition [2] | inhibition [3]
COc1ccc(NC(=O)/C=C/c2ccccc2Cl)cc1OCCN1CCC(c2nc3ccccc3[nH]2)CC1 | 3.22% | 1.68% | 2.78%
CCc1cc(Br)c(CNCCCNc2cc(=O)c3ccccc3[nH]2)s1 | 0.41% | -0.52% | -2.7%
COc1cc(-n2c(CN3CCCC3)nc3cc(-c4ccc(Cl)cc4)sc3c2=O)ccc1OCCN1CCCC1 | 2.99% | 2.69% | 0.37%
O=S(=O)(c1ccccc1)C1CC1 | 1.39% | 0.38% | -0.5%
Cc1n[nH]c2cc(Nc3ccnc(Nc4cccc(CN5CCOCC5)c4)n3)ccc12 | 7.68% | 6.54% | 3.19%
CCCCCCn1c2c(c(=N)c3c1CCC3)CCC2 | 86.4% | 85.9% | 83.1%
CC(C)C[C@H](NC(=O)[C@H](Cc1ccccc1)N(C[C@H](Cc1ccccc1)NC(=O)OC(C)(C)C)C(=O)C(F)(F)F)C(=O)NC1CCN(Cc2ccccc2)CC1 | 5.24% | 5.7% | 4.2%
O=C(C=Cc1ccc(Cl)c(Cl)c1)NCCCCCN1CCCC(CCCNC(=O)C2CC2c2ccccc2)C1 (stereo not given) | 2.64% | 0.94% | 1.66%
COc1cccc(CN2CCC3(CC2)CN(C(=O)Nc2ccc(Cl)c(Cl)c2)C3)c1 | 2.87% | 3.53% | 3.35%
Cc1c(F)cc(C(=O)NC2CC2)cc1-c1ccc2c(cnn2S(=O)(=O)c2ccc(F)c(F)c2)c1 | 5.87% | 5.31% | 5.54%
O=C(NCc1ccccn1)C(c1cc2ccccc2o1)N1CCN(C(c2ccccc2)c2ccccc2)CC1 (stereo not given) | 0.6% | 2.14% | 2.55%
Cn1c(N=C2NC3(c4ccccn4)NC(=Nc4nc5ccccc5n4C)NC3(c3ccccn3)N2)nc2ccccc21 (stereo not given) | 1.54% | 2.5% | 0.64%
COc1cccc(C(=O)Nc2nc3c(s2)CCN(Cc2ccccc2N2CCNCC2)CC3)c1 | 12.3% | 13.7% | 10.7%
CC1Cc2ccccc2N1S(=O)(=O)c1cccc(C(=O)Nc2nc(-c3ccccn3)cs2)c1 (stereo not given) | 13.8% | 14.6% | 5.62%
Nc1c(Cl)cc(C(O)CNCCCCCOCCCc2ccc(O)c3ncccc23)cc1Cl (stereo not given) | 103% | 99.7% | 97.5%
CCCCN(CCCC)C(=O)CC(O)c1cc2c(Cl)cc(Cl)cc2c2cc(C(F)(F)F)ccc12 (stereo not given) | 1.87% | 1.18% | 2.43%
CCOC(=O)N(C)/N=C/[C@H](CCc1ccccc1)NC(=O)[C@H](CC(C)C)NC(=O)c1cc2cccc(OC)c2o1 | 5.68% | 3.47% | 5.24%
CC(C)(C)NCCN(Cc1ccc(-c2ccc(C(F)(F)F)cc2)cc1)C(=O)Cn1c(SCc2ccc(F)cc2)nc(=O)c2c1CCC2 | 0.94% | 1.75% | 1.74%
Nc1ncc(Cc2cc(Cl)c(N)c3ncccc23)c(N)n1 | 2.6% | 2.88% | 2.91%
CCCCN(CCCC)CCCN(CCCN(CCCC)CCCC)c1cc(C)nc(Nc2ccc(Br)cc2)n1 | -1.21% | -0.35% | -1.15%
CCCCOC(=O)c1ccc(Nc2cc(C)nc3ccc(OC)cc23)cc1 | 14.7% | 12.5% | 6.35%
CC(C)C1=C[C@H]2C[C@]3(C4OCCO4)[C@@H]4CC[C@@H](C)[C@H]4C[C@@]2(C(=O)OCC2COCO2)[C@]13C(=O)OC(c1ccccc1)c1ccccc1 (stereo not given in full) | -1.18% | -2.48% | -1.79%
COc1ccc2nccc([C@@H](O)CN3CCC(NCc4cc5cccc(OCc6ccccc6)c5[nH]4)CC3)c2c1 | 1.7% | 0.05% | 2.01%
COc1ccc(S(=O)(=O)N(c2cc(Br)cc3c2OCC3)S(=O)(=O)c2ccc(OC)c(N3CCN(C)CC3)c2)cc1N1CCN(C)CC1 | 0.39% | 0.62% | 0.55%
Cc1[nH]c(C)c(-c2csc3ccccc23)c(=O)c1Cl | 5.32% | 5.33% | 3.61%
CCCCCCCN(CCCCCCC)CCCC(=O)Nc1ccnc2ccc(OC)cc12 | 1.2% | 1.31% | -1.2%
CCOC(=O)c1ccc(NC(=O)N(Cc2ccc(-c3ccc(CN4CCNCC4)cc3)cc2)Cc2cccnc2)cc1 | 2.01% | 2.09% | 0.48%
COc1ccc2nccc([C@@H](O)CN3CCC(NCc4cc5oc(=O)[nH]c5cc4Cl)CC3)c2c1 | -1.1% | -1.56% | -0.82%
Cc1c(CN2CCCCC2)cccc1OCCCNc1nc(NCCc2ccc(O)cc2)nc(N2CCNCC2)n1 | 5.55% | 2.95% | 5.43%
COc1cccc2cc(C(=O)N[C@@H](CC(C)C)C(=O)N[C@H](C=NNC(=O)OC(C)(C)C)CC(C)C)oc12 | 2.6% | 1.47% | 0.48%
